Compound activity (PubChem)
A selection: hits, their analogues and other compounds. The true share with any hit is near 27%.
Cav3 T inh = Cav3.2 calcium influx blockers – cell-based, Fluo-4 calcium fluorescence, FDSS, MLSMR library, primary screen | B-score at 10 µM | Cav3.2-expressing cells; active compounds read low | Voltage-dependent T-type calcium channel subunit alpha-1H (Homo sapiens), O95180 | 100,000 compounds, 4% hits;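 active = single-dose well whose peak fluorescence ratio is a statistical outlier from its plate by either plate-standardised score or position-corrected B-score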
CYP2C19 act = human CYP2C19 activators, primary screen, biochemical, luminescence; Cytochrome P450 2C19 (Homo sapiens), P33261; recombinant CYP2C19, luciferin-H EGE luminescence; active compounds read high; 0 = fully inhibited enzyme, 1 = untreated enzyme; activation factor at 5 µM; 96,000 tested, under 10 active;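 active = activation factor of at least 2 at 5 µM in the primary screen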
CYP2C19 inh = blockers of cytochrome P450 2C19 activity – biochemical, luminescence, ADME assay, primary screen; P33261; inhibition, % at 5 µM; 96,000 compounds, 21% hits; CYP2C19 Supersomes, luciferin-H EGE luminescence, 30 min;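 active = CYP2C19 inhibition above a set limit at 5 µM in the primary screen, cut at about 50% in these data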
CYP2C9 inh = blockers of cytochrome P450 2C9 activity – biochemical, luminescence, ADME assay, primary screen | CYP2C9 Supersomes, luciferin-H conversion | 96,000 compounds, 20% hits | inhibition, % at 5 µM | P11712 | AID 777, 2007;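 active = blocking of liver enzyme CYP2C9 beyond about 50% at 5 µM, limit read from the data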
Target sequence (P11712 whole entry, looked up): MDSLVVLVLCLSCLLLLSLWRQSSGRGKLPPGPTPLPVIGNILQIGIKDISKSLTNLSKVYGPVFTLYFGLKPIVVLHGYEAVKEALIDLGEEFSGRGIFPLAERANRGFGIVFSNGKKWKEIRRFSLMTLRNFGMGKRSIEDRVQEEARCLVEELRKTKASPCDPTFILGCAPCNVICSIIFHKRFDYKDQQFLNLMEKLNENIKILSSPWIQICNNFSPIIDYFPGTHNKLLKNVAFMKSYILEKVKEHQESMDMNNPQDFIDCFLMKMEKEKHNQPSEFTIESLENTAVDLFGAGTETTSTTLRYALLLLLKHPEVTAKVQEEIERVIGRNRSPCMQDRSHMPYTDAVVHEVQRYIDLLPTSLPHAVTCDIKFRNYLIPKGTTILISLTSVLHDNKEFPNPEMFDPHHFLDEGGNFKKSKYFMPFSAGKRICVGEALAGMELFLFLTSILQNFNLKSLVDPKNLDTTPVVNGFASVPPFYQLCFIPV
CYP2C9 activ = human CYP2C9 activators, primary screen, biochemical, luminescence. Cytochrome P450 2C9 (Homo sapiens), P11712. recombinant CYP2C9, luciferin-H conversion; active compounds read high; factor 1 = untreated enzyme, 0 = blocked. activation factor at 5 µM. 96,000 compounds, 1.4% hits;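 active = activation factor of 2 or more for CYP2C9 at a 5 µM dose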
A number is an active result; i = inactive; nt = no result given.

SMILES	Cav3 T inh	CYP2C19 act	CYP2C19 inh	CYP2C9 inh	CYP2C9 activ
O=C(Nc1ccc(S(=O)(=O)Nc2ncccn2)cc1)c1ccc(Br)s1	i	i	i	i	i
Cc1onc(-c2ccccc2)c1C(=O)Nc1cc(C(F)(F)F)ccc1N1CCOCC1	-5.9	i	65	56	i
Fc1ccc(CSc2nnc(-c3cccs3)o2)cc1	i	i	78	72	i
O=c1c2cc(N3CCOCC3)ccc2[nH]c(=S)n1Cc1cccc(Cl)c1	i	i	i	i	i
Cc1nc(SC(C(=O)c2ccccc2)c2ccccc2)n[nH]1 (stereo unspecified)	i	i	78.1	i	i
Nc1n[nH]c(-c2ccccc2)c1-c1ccccc1	i	i	i	i	i
O=C(OC1CCS(=O)(=O)c2sccc21)c1ccccc1 (stereo unspecified)	i	i	56.3	i	i
COC(=O)c1[nH]c2ccc(F)cc2c1NS(=O)(=O)c1ccc(OC)cc1OC	i	i	56	i	i
Cc1ccc2c(c1)cc(CN(Cc1cccnc1)C(=O)NCc1ccccc1)c1nnnn12	i	i	90	65	i
CCOC(=O)c1cnc2c(C)c(-c3ccccc3)[nH]n2c1=O	i	i	i	i	i
CCOC(=O)C(C)Sc1nnc(-c2c[nH]c3ccccc23)n1C (stereo unspecified)	i	i	i	i	i
COc1ccc(N(CC(=O)NCc2ccc3c(c2)OCO3)S(=O)(=O)c2c(C)nn(C)c2C)cc1	i	i	87	i	i
CCOCCCNS(=O)(=O)c1ccc2c(c1)OCCO2	i	i	i	i	i
CC(=O)c1cc2c(cc1NC(=O)C1CC1)OCO2	i	nt	nt	nt	nt
O=C(CSc1ncn[nH]1)Nc1ccc(Cl)c(Cl)c1	i	i	63	i	i
CCc1ccc(N(CC(=O)Nc2nc3ccc(C)cc3s2)S(=O)(=O)c2c(C)noc2C)cc1	i	i	58	93	i
CC(C)CNC(=O)c1ccccc1Oc1ccccc1	i	i	75.3	i	i
COc1ccccc1-n1c(CNC(=O)c2ccco2)nnc1SCC(=O)Nc1cc(C)ccc1C	i	i	i	i	2
NS(=O)(=O)c1ccc(S(=O)(=O)NCCc2ccccc2)cc1	i	i	85	i	i
Cc1ccc(NC2=NCC(=O)N2Cc2ccc3c(c2)OCO3)c(C)c1	i	i	96	79	i
CCCC/C(O)=N\S(=O)(=O)c1ccc(N=NN(C)C)cc1	i	nt	nt	nt	nt
CC(C)(C)N1CC(c2nc3ccccc3n2CCOc2ccccc2)CC1=O (stereo unspecified)	-3.9	i	62	83	i
O=C(Cn1cnc2c(nnn2Cc2ccc(F)cc2)c1=O)NCC1CCCO1 (stereo unspecified)	i	nt	nt	nt	nt
CC(C)C(=O)NC(c1ccco1)c1ccc2cccnc2c1O (stereo unspecified)	i	i	i	i	i
CCn1ncc(C2=NOC(C(=O)Nc3ccc4c(c3)OCO4)C2)c1C (stereo unspecified)	i	i	56	i	i
SMILES	Cav3 T inh	CYP2C19 act	CYP2C19 inh	CYP2C9 inh	CYP2C9 activ
CC1(C)C(=O)NCCN1C(=O)CCC(=O)O	i	nt	nt	nt	nt
COc1ccc2nc3oc(C(=O)N4CCN(c5ccccc5F)CC4)cc3cc2c1	i	i	i	i	i
CCC(=O)Nc1ccc2c(c1)ncn2-c1ccc(OC)cc1	i	nt	nt	nt	nt
CCC1=C(OC(=O)c2ccccc2)C(C)(C)C(c2ccccc2)OC1=O (stereo unspecified)	i	i	i	i	i
O=C(C1=C[C@@H](c2ccc(C(F)(F)F)cc2)C[C@@H](OCc2ccc(CO)cc2)O1)N1CCN(Cc2ccccc2)CC1	i	nt	nt	nt	nt
CS(=O)(=O)c1ccc(CNC(=O)C2(C(F)(F)F)CC(CCCO)CCCO2)cc1 (stereo unspecified)	i	nt	nt	nt	nt
CC(=O)Nc1cc(-c2nn(C)c(=O)c3ccccc23)ccc1N1CCCCC1	i	i	i	57	i
Cc1cc(C)cc(OC(=O)CS(=O)c2ccc(C(F)(F)F)cc2[N+](=O)[O-])c1 (stereo unspecified)	i	i	i	i	2
O=C(Nc1ccccc1)N1CC=C(c2ccc(F)cc2)CC1	-4.55	i	56.5	i	i
CC(C)(C)NC(=O)NC(=O)COC(=O)c1cc(=O)[nH]c2ccccc12	i	i	i	i	i
COc1ccccc1C1CC(=O)NC(C)=C1C(=O)OCC1CCCO1 (stereo unspecified)	nt	i	i	i	i
COc1ccc(-c2cc(-c3cccs3)c(C#N)c(SCC(=O)NCc3ccco3)n2)cc1	nt	i	i	85	i
CN(C)c1nc(-c2ccccn2)nnc1-c1ccccc1	i	i	51	i	i
O=c1c2ccccc2nnn1CSc1nc2ccccc2c(=O)n1Cc1ccco1	i	i	i	i	i
COc1ccc(-c2cc3nc4n(c(=O)c3s2)CCC4)cc1	i	i	70	51	i
